Only some compounds are listed: those with a hit (about 4.6% of all), similar ones and a draw of the others.
D1 potentiator – Potentiators of Human D1 Dopamine Receptor: qHTS | D(1A) dopamine receptor (Homo sapiens), P21728 | HEK293 TREx D1 cells, calcium flux, dopamine EC20 potentiation | potentiation, % at 10 µM | actives 0.036% (n = 360,000) | AID 504651, 2011; in the data active means potentiation above about 30%
Target sequence (P21728 whole entry, looked up): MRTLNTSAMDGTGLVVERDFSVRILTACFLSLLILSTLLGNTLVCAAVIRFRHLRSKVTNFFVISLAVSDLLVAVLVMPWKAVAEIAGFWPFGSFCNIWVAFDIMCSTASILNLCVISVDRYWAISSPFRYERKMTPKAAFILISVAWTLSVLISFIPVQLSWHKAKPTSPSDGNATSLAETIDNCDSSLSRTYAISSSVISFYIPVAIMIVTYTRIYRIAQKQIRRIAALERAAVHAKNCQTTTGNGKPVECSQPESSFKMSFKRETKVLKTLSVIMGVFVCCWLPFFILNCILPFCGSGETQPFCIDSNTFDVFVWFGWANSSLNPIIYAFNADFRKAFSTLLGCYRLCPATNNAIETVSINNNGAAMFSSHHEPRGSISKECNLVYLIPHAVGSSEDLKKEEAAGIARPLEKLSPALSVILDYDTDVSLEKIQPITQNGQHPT
TRHR enhancer – qHTS for Small Molecule Agonists and Allosteric Enhancers of Human TRH Receptor: Primary Screen for Enhancers | enhancement, % at 2 µM | Thyrotropin-releasing hormone receptor (Homo sapiens), P34981 | TRHR cells, fluo-8 calcium fluorescence, EC20 TRH enhancement | actives 0.66% (n = 360,000); in the data active means enhancement above about 30%
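TRHR-expressing cells loaded with fluo-8 calcium dye were read kinetically (ex 480/em 530) during compound addition, then stimulated with an EC20 of TRH (10 nM final). Enhancement of the Gq-mediated intracellular calcium response was scored.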
D1 antagonist – Antagonist of Human D 1 Dopamine Receptor: qHTS. activity change, negative = inhibition, % at 10 µM. D(1A) dopamine receptor (Homo sapiens), P21728. HEK293 TREx D1 cells, calcium flux, dopamine EC80; active compounds read low. actives 3.2% (n = 360,000); in the data active means activity change below about -30%
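Antagonism measured as reduced calcium response to an EC80 dopamine addition following 180 s compound pre-read; cells were inducible HEK293 Trex D1 plated overnight at 30 C, read kinetically at 1 cycle/sec.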
D1 ag – Allosteric Agonists of the Human D1 Dopamine Receptor: qHTS. D(1A) dopamine receptor (Homo sapiens), P21728. HEK293 T-REx D1 cells, calcium flux, agonist mode. activation, % at 2 µM. actives 1% (n = 360,000). AID 504660, 2011
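Inducible HEK293 T-REx D1 cells, force-coupled to calcium signalling, were plated at 4000 cells/well with tetracycline and held overnight at 30 C. After no-wash calcium dye loading, compound-evoked calcium rise over 180 s flagged agonists.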
TRHR ag – qHTS for Small Molecule Agonists and Allosteric Enhancers of Human TRH Receptor: Primary Screen for Agonists. TRHR cells, calcium flux fluo-8, FDSS agonist mode. activation, % at 2 µM. actives 0.18% (n = 360,000)
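Agonist-mode FDSS calcium read (Ex 480/Em 530, 1 s cycles) in 1536-well TRHR cells with fluo-8 dye, after 10-cycle baseline and 23 nL compound addition; TRH at EC20 (10 nM final) added afterwards for the enhancer phase.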
Numbers stand for hits; . = inactive; / = no result given. Unless noted, no stated cut-off is given here; in the data, active means activation above about 30%; inactive means the rest.

SMILES	D1 potentiator	TRHR enhancer	D1 antagonist	D1 ag	TRHR ag
Cc1ccc(/C=N/n2c(-c3cccc(Cl)c3)n[nH]c2=S)o1	.	.	-35	.	.
CCn1ncc(C2=NOC(C(=O)NCc3ccc(Cl)cc3)C2)c1C (stereo unspecified)	.	.	.	.	.
COc1ccccc1N(CC(=O)NCCc1ccccc1)S(C)(=O)=O	.	.	.	.	.
CCOc1ccc(CCNC(=O)CCc2c(C)nc3c4c(C)cc(C)nc4nn3c2C)cc1	.	.	-35.7	.	.
COc1ccc(-n2nc3c(N4CCC(C(=O)NCCc5ccccc5C)CC4)nnc(C)c3c2C)cc1	.	.	.	.	.
CC(C)Oc1ccc(CNC(=O)C2CCCCN2S(=O)(=O)c2ccc(F)cc2)cc1 (stereo unspecified)	.	.	-40	.	.
N#Cc1cc(N)ccc1Sc1ccccc1	.	.	.	.	.
Cc1sc2ncnc(Sc3ccccc3C(=O)O)c2c1C	.	35	.	.	.
Cc1oc2c(cc(NS(=O)(=O)c3ccc(Cl)cc3)c3ccccc32)c1C(=O)O	.	.	.	.	.
CCOC(=O)C1=C(c2ccccc2)N=c2s/c(=C\c3cc(OC)c(OC)c(OC)c3)c(=O)n2C1c1cccs1 (stereo unspecified)	.	.	.	240	.
CCN1CCN(c2ccc(NC(=O)c3cccc(F)c3)cc2Cl)CC1	.	.	-36	.	.
Nc1nc(SCC(=O)N2CCCC2)[nH]c(=O)c1-c1ccccc1	.	.	.	.	.
O=C(COC(=O)CCC1CCCC1)Nc1ccc(F)cc1	/	.	.	.	.
Cc1cccc(-c2cc(=O)c(C(=O)O)cn2-c2ccc(F)cc2F)c1	.	.	-40	.	.
CCc1ccc(Nc2n[n+](-c3ccccc3)c(-c3ccc(N(CC)CC)cc3)s2)cc1	.	.	.	.	.
O=[N+]([O-])c1ccc(-c2ccc(/C=N/Nc3nc(NCc4ccccc4)nc(N4CCOCC4)n3)o2)cc1	.	.	.	73.6	.
COc1ccc(N2C(=O)CC(SCc3ccc(Cl)cc3)C2=O)cc1 (stereo unspecified)	.	.	.	.	.
N/C(Cc1nc2ccccc2s1)=N\O	.	.	.	.	.
COCc1cc(CN2CCCC(C(=O)Nc3ccc(-c4ccco4)cc3)C2)ccc1OC (stereo unspecified)	.	.	-30	.	.
COCCNCCOc1ccccc1-c1ccccc1	.	.	-31	.	.
CCN(CC)S(=O)(=O)c1ccc(NC(=O)Nc2cccc(C(F)(F)F)c2)cc1	.	.	-32	.	.
COc1ccccc1N(CC(=O)N/N=C(\C)c1cccc(Br)c1)S(C)(=O)=O	.	.	-30	.	.
COc1cc(S(=O)(=O)NC2CCCC2)c(OC)cc1Cl	.	.	.	.	.
COc1ccc(NC(=O)CSc2nc(N)c(NC(=O)c3ccccc3F)c(=O)[nH]2)cc1	.	.	.	.	.
CCC(=O)C1=C(N2CCCC2)CC(C)(C)CC1=O	.	.	.	.	.
SMILES	D1 potentiator	TRHR enhancer	D1 antagonist	D1 ag	TRHR ag
O=C(Cn1nc(-c2ccc(Cl)cc2)ccc1=O)N1CCN(c2ccccc2)CC1	.	32	.	.	.
O=C(Nc1ccc(Cl)c(Cl)c1)C1CCCCC1	.	.	-32	.	.
COc1ccc(/C=C/C(=O)OCC(=O)c2ccc3c(c2)NC(=O)CO3)cc1	30	.	.	.	.
O=C(NNC(=O)c1ccccc1[N+](=O)[O-])c1ccccn1	.	.	.	.	.
CC(C)NC(=S)Nc1ccc2nc3n(c(=O)c2c1)CCCCC3	.	.	-79	.	.
COCCCNC(NC(=O)c1ccc(Cl)cc1)C(Cl)(Cl)Cl (stereo unspecified)	.	.	.	.	.
COc1ccc(C(=O)N2CCCCCC2)cc1OC1CCN(C(C)=O)CC1	.	.	-67	.	.
CCOc1ccccc1N(CC(=O)N1CCOCC1)S(=O)(=O)c1ccccc1	.	.	.	.	83
CCN(CC)CCNCC(O)(c1ccc(Cl)cc1)c1ccc(Cl)cc1	.	.	.	32	.
COc1ccc(-c2noc(CSc3nnc(-c4ccc(Cl)cc4)n3C)n2)cc1OC	.	.	-31.0	.	.
O=C(Nc1ccc2c(c1)CCCN2C(=O)c1cccs1)c1cccc(C(F)(F)F)c1	.	.	-58	.	.
COc1cc(/C=N/NC(=O)CNC(=O)/C=C/c2ccco2)cc(OC)c1OC	.	31	.	.	.
COc1ccc(NC(=O)CC2C(=O)N(c3ccc(C)cc3)C(=O)N2Cc2ccc3c(c2)OCO3)cc1 (stereo unspecified)	.	.	.	.	.
COC(=O)c1ccc(NC(=O)C[n+]2ccccc2)cc1	.	.	.	.	.
O=C(Nc1cccnc1)c1ccc(COc2ccccc2Br)cc1	.	.	-69.3	.	.
O=C(NCc1ccccc1F)C1CCCN(c2cnccn2)C1 (stereo unspecified)	.	.	-35	.	.
Cc1ccc(C(=O)NC(=S)N(C)C2CCCCC2)cc1	.	.	-41	.	.
CCCCOc1cccc(C(=O)Nc2cccc(-c3nc4ncccc4o3)c2C)c1	.	43	.	.	.
CCOc1cccc2cc(-c3nc4sc(C(=O)Nc5ccc(C)cc5)c(C)c4c(=O)[nH]3)c(=O)oc12	.	.	.	.	.
CC(C)(C)OC(=O)N1CCC(c2c(C(=O)Nc3ccc4c(c3)OCCO4)cnn2-c2ccc(F)cc2F)CC1	.	.	-35	.	.
Cc1n[nH]c(C)c1S(=O)(=O)N1CCCC(C(=O)NCc2ccc(F)cc2)C1 (stereo unspecified)	.	.	.	.	.
CCn1c(SCC(=O)Nc2ccccc2)nc2nc3c(cc2c1=O)COC(C)(C)C3	.	.	.	.	.
O=C(Cn1nc(Cc2ccncc2)c2ccccc2c1=O)Nc1cccc(C(F)(F)F)c1	.	.	.	.	.
CCOc1ccccc1NC(=O)c1cccc(NC2=NC3CS(=O)(=O)CC3S2)c1 (stereo unspecified)	.	.	.	.	.
CCCOc1ccc(NC(=O)CC2C(=O)N(c3ccc(C)cc3)C(=O)N2CCc2ccncc2)cc1 (stereo unspecified)	.	.	.	.	.
O=C(COCc1nc2ccccc2c(=O)[nH]1)NC1CCCC1	.	.	.	.	.
O=C(OCCOc1ccccc1)c1cccc(S(=O)(=O)N2CCOCC2)c1	.	.	.	.	.

Assay outcomes as filed in PubChem.
